PubChem BioAssay (Tox21)
Results filed as inconclusive are left out. Where a call stands in place of a potency, no number is given. Activity calls are given as the source filed them. Unless noted, the call rests on the fitted dose curve.

Target: Thyrotropin receptor (Homo sapiens) (UniProt P16473)
Test: qHTS assay to identify small molecule antagonists of the thyroid stimulating hormone receptor (TSHR) signaling pathway (AID 1259385); further: nearly all actives have a fitted effect of over 20% in size
Details: TSHR-HEK293 cAMP HTRF, TSH-stimulated antagonist mode; series mostly up to 92.4 µM
Procedure, shortened: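 Antagonist mode: compound-treated TSHR-expressing HEK293 cells were stimulated with 1.5 ng/mL TSH (final) in presence of Ro20-1724 for 30 min at RT. HTRF cAMP detection after 1 h; each compound tested at 15 concentrations, triplicate.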

Sequence of Thyrotropin receptor (Homo sapiens) (P16473 whole entry, looked up): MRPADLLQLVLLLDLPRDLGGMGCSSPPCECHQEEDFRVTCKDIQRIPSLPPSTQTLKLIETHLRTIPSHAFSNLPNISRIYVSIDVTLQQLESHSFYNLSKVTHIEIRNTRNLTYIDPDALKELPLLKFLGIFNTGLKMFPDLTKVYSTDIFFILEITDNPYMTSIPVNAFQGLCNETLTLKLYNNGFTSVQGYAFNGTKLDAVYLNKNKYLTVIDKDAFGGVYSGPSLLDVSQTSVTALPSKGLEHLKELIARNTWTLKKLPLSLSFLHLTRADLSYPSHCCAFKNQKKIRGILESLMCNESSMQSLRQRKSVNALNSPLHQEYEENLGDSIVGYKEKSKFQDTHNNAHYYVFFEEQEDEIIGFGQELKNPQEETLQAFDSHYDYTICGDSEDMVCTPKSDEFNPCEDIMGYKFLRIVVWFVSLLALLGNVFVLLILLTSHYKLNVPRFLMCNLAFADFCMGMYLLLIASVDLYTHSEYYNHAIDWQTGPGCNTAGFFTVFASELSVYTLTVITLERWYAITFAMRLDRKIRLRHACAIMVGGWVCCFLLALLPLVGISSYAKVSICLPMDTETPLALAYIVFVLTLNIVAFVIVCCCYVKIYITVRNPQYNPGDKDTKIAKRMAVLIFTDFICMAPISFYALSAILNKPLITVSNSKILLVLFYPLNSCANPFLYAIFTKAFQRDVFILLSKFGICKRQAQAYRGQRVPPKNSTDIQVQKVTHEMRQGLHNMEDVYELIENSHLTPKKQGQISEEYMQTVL

| SMILES | Potency |
| --- | --- |
| CCCCCCCCOC(=O)c1ccc(C(=O)OCCCCCCCC)c(C(=O)OCCCCCCCC)c1 | inactive |
| CC(C)O.CC(C)O.OCCN(CCO)CCO.OCCN(CCO)CCO.[Ti] | inactive |
| C[N+](C)(C)CCCl | inactive |
| C=CCN1CC[C@]23c4c5ccc(O)c4O[C@H]2C(=O)CC[C@@]3(O)[C@H]1C5 | inactive |
| CCOC(=O)C(Cl)C(C)=O (stereo not given) | inactive |
| CC(Cl)Cl | inactive |
| C=COC(C)=O | inactive |
| COC(=O)c1cncn1C(C)c1ccccc1 (stereo not given) | inactive |
| Clc1cc(Cl)c(Cl)c(Cl)c1 | inactive |
| C[C@@H]1CC[C@H]2[C@@H](C)C(=O)O[C@@H]3O[C@@]4(C)CC[C@@H]1[C@]32OO4 | inactive |
| CCBr | inactive |
| CCOP(O)OCC | inactive |
| CC(C)(OO)c1ccccc1 | inactive |
| CC1C(=O)C[C@]2(C(C)C)C[C@H]12 (stereo not given in full) | inactive |
| CC/C(=N\OC/C=C/Cl)C1=C(O)CC(C2CCOCC2)CC1=O (stereo not given) | inactive |
| CC(C)(CCl)C(=O)Cl | inactive |
| C=CC(=O)OCC(C)O (stereo not given) | inactive |
| CCOS(C)(=O)=O | inactive |

| SMILES | Potency |
| --- | --- |
| C[C@H]1CNCCc2ccc(Cl)cc21 | inactive |
| CCC(Br)(CC)C(=O)NC(N)=O | inactive |
| COC(C)(C)CCC[C@H](C)C/C=C/C(C)=C/C(=O)OC(C)C | inactive |
| Clc1cc(C(Cl)(Cl)Cl)cnc1Cl | inactive |
| CCCCNP(N)(N)=S | inactive |
| CC(=O)[C@H]1CC[C@H]2[C@@H]3CC[C@H]4C[C@](C)(O)CC[C@]4(C)[C@H]3CC[C@]12C | inactive |
| O=C(O)C(F)(F)C(F)(F)C(F)(F)C(F)(F)C(F)(F)C(F)(F)C(F)(F)C(F)(F)C(F)(F)F | inactive |
| C#CCOC(C(=O)OCCN(C)C)(c1ccccc1)c1ccccc1 | inactive |
| O=S(=O)(Cl)c1ccccc1 | inactive |
| Cc1cc(=O)[nH]o1 | inactive |
| O=C(O)COc1ccc(Cl)cc1 | inactive |
| CNC(C)Cc1ccccc1OC (stereo not given) | inactive |
| c1ccc(CN2CCNCC2)cc1 | inactive |
| CCN(C)N=O | inactive |
| ClCc1ccccc1 | inactive |
| O=S1OC[C@@H]2[C@H](CO1)[C@]1(Cl)C(Cl)=C(Cl)[C@@]2(Cl)C1(Cl)Cl (stereo not given in full) | inactive |
| CCCCCC[N+](=O)[O-] | inactive |

Tested on: not listed separately
Test: qHTS assay to identify small molecule agonists of the estrogen receptor alpha (ER-alpha) signaling pathway in the presence of an antagonist - cell viability counter screen (AID 1259386; active means well fitted cell-killing curve with a large enough effect in the repeat runs;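 further: cells exposed to compounds for 22 h at 37 °C before the viability read; nearly all actives have a fitted effect of over 30% in size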)
Details: VM7Luc4E2 viability, CellTiter-Fluor fluorescence, 22 h; series mostly up to 92.4 µM
Procedure, shortened: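 Cells are starved of estrogens for 5 days in charcoal-stripped serum, seeded for 24hr and co-treated with ICI-182,780 (10.0nM final) and test compounds. After 22hr at 37C, viability is read as CellTiter-Fluor fluorescence.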

| SMILES | Potency |
| --- | --- |
| CCCCCCCCOC(=O)c1ccc(C(=O)OCCCCCCCC)c(C(=O)OCCCCCCCC)c1 | inactive |
| CC(C)O.CC(C)O.OCCN(CCO)CCO.OCCN(CCO)CCO.[Ti] | inactive |
| C[N+](C)(C)CCCl | inactive |
| C=CCN1CC[C@]23c4c5ccc(O)c4O[C@H]2C(=O)CC[C@@]3(O)[C@H]1C5 | inactive |
| CCOC(=O)C(Cl)C(C)=O (stereo not given) | inactive |
| CC(Cl)Cl | inactive |
| C=COC(C)=O | inactive |
| COC(=O)c1cncn1C(C)c1ccccc1 (stereo not given) | inactive |
| Clc1cc(Cl)c(Cl)c(Cl)c1 | inactive |
| C[C@@H]1CC[C@H]2[C@@H](C)C(=O)O[C@@H]3O[C@@]4(C)CC[C@@H]1[C@]32OO4 | inactive |
| CCBr | inactive |
| CCOP(O)OCC | inactive |
| CC(C)(OO)c1ccccc1 | inactive |
| CC1C(=O)C[C@]2(C(C)C)C[C@H]12 (stereo not given in full) | inactive |
| CC/C(=N\OC/C=C/Cl)C1=C(O)CC(C2CCOCC2)CC1=O (stereo not given) | inactive |
| CC(C)(CCl)C(=O)Cl | inactive |
| C=CC(=O)OCC(C)O (stereo not given) | inactive |
| CCOS(C)(=O)=O | inactive |

| SMILES | Potency |
| --- | --- |
| C[C@H]1CNCCc2ccc(Cl)cc21 | inactive |
| CCC(Br)(CC)C(=O)NC(N)=O | inactive |
| COC(C)(C)CCC[C@H](C)C/C=C/C(C)=C/C(=O)OC(C)C | inactive |
| Clc1cc(C(Cl)(Cl)Cl)cnc1Cl | inactive |
| CCCCNP(N)(N)=S | inactive |
| CC(=O)[C@H]1CC[C@H]2[C@@H]3CC[C@H]4C[C@](C)(O)CC[C@]4(C)[C@H]3CC[C@]12C | inactive |
| O=C(O)C(F)(F)C(F)(F)C(F)(F)C(F)(F)C(F)(F)C(F)(F)C(F)(F)C(F)(F)C(F)(F)F | inactive |
| C#CCOC(C(=O)OCCN(C)C)(c1ccccc1)c1ccccc1 | inactive |
| O=S(=O)(Cl)c1ccccc1 | inactive |
| Cc1cc(=O)[nH]o1 | inactive |
| O=C(O)COc1ccc(Cl)cc1 | inactive |
| CNC(C)Cc1ccccc1OC (stereo not given) | inactive |
| c1ccc(CN2CCNCC2)cc1 | inactive |
| CCN(C)N=O | inactive |
| ClCc1ccccc1 | inactive |
| O=S1OC[C@@H]2[C@H](CO1)[C@]1(Cl)C(Cl)=C(Cl)[C@@]2(Cl)C1(Cl)Cl (stereo not given in full) | inactive |
| CCCCCC[N+](=O)[O-] | inactive |

Target: Progesterone receptor (Homo sapiens) (UniProt P06401)
Sequence (P06401 whole entry, looked up): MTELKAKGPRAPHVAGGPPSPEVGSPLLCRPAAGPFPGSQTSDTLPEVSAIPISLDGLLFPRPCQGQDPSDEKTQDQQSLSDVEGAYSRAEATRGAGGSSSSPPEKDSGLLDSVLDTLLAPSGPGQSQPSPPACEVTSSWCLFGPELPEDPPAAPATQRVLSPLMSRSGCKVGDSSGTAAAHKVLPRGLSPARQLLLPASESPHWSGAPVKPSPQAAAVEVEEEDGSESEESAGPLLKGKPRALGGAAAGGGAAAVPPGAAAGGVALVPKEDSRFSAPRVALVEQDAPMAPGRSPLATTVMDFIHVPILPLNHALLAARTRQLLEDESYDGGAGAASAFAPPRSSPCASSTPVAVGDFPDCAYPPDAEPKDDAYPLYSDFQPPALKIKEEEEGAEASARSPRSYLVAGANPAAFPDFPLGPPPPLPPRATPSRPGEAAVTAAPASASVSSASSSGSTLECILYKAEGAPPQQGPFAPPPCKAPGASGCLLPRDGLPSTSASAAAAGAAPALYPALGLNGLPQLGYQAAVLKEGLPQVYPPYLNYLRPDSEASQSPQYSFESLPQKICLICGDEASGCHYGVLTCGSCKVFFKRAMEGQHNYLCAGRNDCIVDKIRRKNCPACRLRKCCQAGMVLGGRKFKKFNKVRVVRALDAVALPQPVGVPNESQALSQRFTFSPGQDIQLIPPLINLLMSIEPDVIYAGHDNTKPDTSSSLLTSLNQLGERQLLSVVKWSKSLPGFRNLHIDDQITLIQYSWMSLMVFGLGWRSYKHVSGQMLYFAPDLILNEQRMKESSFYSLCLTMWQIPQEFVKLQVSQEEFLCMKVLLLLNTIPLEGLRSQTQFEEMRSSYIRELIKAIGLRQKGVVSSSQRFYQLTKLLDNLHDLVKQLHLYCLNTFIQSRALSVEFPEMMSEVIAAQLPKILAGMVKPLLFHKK
Test: qHTS assay to identify small molecule agonists of the progesterone receptor (PR) signaling pathway (AID 1346784); further: nearly all actives have a fitted effect of over 30% in size
Details: PR-UAS-bla HEK293T, beta-lactamase FRET ratio, 16 h; series mostly up to 92.4 µM
Procedure, shortened: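 Cells (PR-UAS-bla HEK 293T, GripTite) were plated in assay medium containing 2% charcoal-stripped FBS and incubated 6 hr. Test compounds in DMSO were added for 16 hr at 37C. FRET substrate was then loaded for 2 hr at room temperature before fluorescence reading.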

| SMILES | Potency |
| --- | --- |
| CCCCCCCCOC(=O)c1ccc(C(=O)OCCCCCCCC)c(C(=O)OCCCCCCCC)c1 | inactive |
| CC(C)O.CC(C)O.OCCN(CCO)CCO.OCCN(CCO)CCO.[Ti] | inactive |
| C[N+](C)(C)CCCl | inactive |
| C=CCN1CC[C@]23c4c5ccc(O)c4O[C@H]2C(=O)CC[C@@]3(O)[C@H]1C5 | inactive |
| CCOC(=O)C(Cl)C(C)=O (stereo not given) | inactive |
| CC(Cl)Cl | inactive |
| C=COC(C)=O | inactive |
| COC(=O)c1cncn1C(C)c1ccccc1 (stereo not given) | inactive |
| Clc1cc(Cl)c(Cl)c(Cl)c1 | inactive |
| C[C@@H]1CC[C@H]2[C@@H](C)C(=O)O[C@@H]3O[C@@]4(C)CC[C@@H]1[C@]32OO4 | inactive |
| CCBr | inactive |
| CCOP(O)OCC | inactive |
| CC(C)(OO)c1ccccc1 | inactive |
| CC1C(=O)C[C@]2(C(C)C)C[C@H]12 (stereo not given in full) | inactive |
| CC/C(=N\OC/C=C/Cl)C1=C(O)CC(C2CCOCC2)CC1=O (stereo not given) | inactive |
| CC(C)(CCl)C(=O)Cl | inactive |
| C=CC(=O)OCC(C)O (stereo not given) | inactive |
| CCOS(C)(=O)=O | inactive |

| SMILES | Potency |
| --- | --- |
| C[C@H]1CNCCc2ccc(Cl)cc21 | inactive |
| CCC(Br)(CC)C(=O)NC(N)=O | inactive |
| COC(C)(C)CCC[C@H](C)C/C=C/C(C)=C/C(=O)OC(C)C | inactive |
| Clc1cc(C(Cl)(Cl)Cl)cnc1Cl | inactive |
| CCCCNP(N)(N)=S | inactive |
| CC(=O)[C@H]1CC[C@H]2[C@@H]3CC[C@H]4C[C@](C)(O)CC[C@]4(C)[C@H]3CC[C@]12C | inactive |
| O=C(O)C(F)(F)C(F)(F)C(F)(F)C(F)(F)C(F)(F)C(F)(F)C(F)(F)C(F)(F)C(F)(F)F | inactive |
| C#CCOC(C(=O)OCCN(C)C)(c1ccccc1)c1ccccc1 | inactive |
| O=S(=O)(Cl)c1ccccc1 | inactive |
| Cc1cc(=O)[nH]o1 | inactive |
| O=C(O)COc1ccc(Cl)cc1 | inactive |
| CNC(C)Cc1ccccc1OC (stereo not given) | inactive |
| c1ccc(CN2CCNCC2)cc1 | inactive |
| CCN(C)N=O | inactive |
| ClCc1ccccc1 | inactive |
| O=S1OC[C@@H]2[C@H](CO1)[C@]1(Cl)C(Cl)=C(Cl)[C@@]2(Cl)C1(Cl)Cl (stereo not given in full) | inactive |
| CCCCCC[N+](=O)[O-] | inactive |
